The campaign covered roughly 310,000 compounds. About 1,200 (0.39%) were called active. The list is a sample of the results. Entries with a potency or affinity are not part of this list. Unmarked numbers belong to inactive results. No rule for the calls is given here.

The target of this test is Large T antigen (Simian virus 40) (UniProt P03070). Briefly: TAg ATPase/helicase activity blockers – biochemical (AID 1903). To be noted: SV40 large T antigen ATPase/helicase inhibition assay; at 20 µM; active compounds read high.
Chain of Large T antigen (Simian virus 40) (P03070 whole entry, looked up): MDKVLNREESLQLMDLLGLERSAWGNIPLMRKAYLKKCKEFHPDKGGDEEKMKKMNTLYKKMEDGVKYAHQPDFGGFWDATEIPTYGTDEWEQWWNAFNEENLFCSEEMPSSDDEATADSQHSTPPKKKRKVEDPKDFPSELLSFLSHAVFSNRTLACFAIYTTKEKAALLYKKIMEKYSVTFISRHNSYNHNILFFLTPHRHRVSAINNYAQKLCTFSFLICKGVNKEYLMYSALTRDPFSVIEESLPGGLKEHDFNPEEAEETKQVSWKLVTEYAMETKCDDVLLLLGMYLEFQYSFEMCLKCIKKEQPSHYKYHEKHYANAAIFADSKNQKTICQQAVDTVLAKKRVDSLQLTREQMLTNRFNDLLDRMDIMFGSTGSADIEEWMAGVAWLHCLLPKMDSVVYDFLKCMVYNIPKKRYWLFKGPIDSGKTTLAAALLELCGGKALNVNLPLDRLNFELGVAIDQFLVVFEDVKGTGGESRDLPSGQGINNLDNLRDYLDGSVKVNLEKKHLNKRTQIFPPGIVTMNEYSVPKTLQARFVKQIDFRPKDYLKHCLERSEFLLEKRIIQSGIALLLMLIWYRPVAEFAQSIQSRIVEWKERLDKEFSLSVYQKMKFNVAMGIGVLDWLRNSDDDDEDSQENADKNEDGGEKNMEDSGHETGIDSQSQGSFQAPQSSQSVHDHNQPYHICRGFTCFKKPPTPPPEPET
For `Cc1cc(C)c2c(=O)[nH]c(SCc3ccccc3C)nc2n1`, the inhibition was 1.53%.

In the case of `CCC(=O)Oc1ccc(C(=O)Nc2cccc(NC(=O)c3ccco3)c2)cc1`, the inhibition is -2.07%.

`Cc1ccc(OCC(=O)Nc2ccc(F)cc2)c([N+](=O)[O-])n1`: the inhibition is 6.19%.

As to `Cc1ccc(NC(=O)C2CCN(S(=O)(=O)c3cnc[nH]3)CC2)cc1C`, the inhibition is 12%.

Take `COc1ccccc1OCC(=O)Nc1nonc1NC(=O)COc1ccccc1OC`: the inhibition was 11.7%.

Turning to `CC(=O)Nc1ccc(N2CC(C)(C)C2=O)cc1`, the inhibition is 14.5%.

Consider `COc1ccc(F)cc1S(=O)(=O)N1CCCC(C)C1` (configuration not stated), for which the inhibition is 4.43%.

Turning to `OCCC1CN(Cc2cccc(C(F)(F)F)c2)CCN1Cc1ccccc1` (configuration not stated), the inhibition was 5.73%.

Turning to `O=Cc1ccc(-c2cccc(C(=O)O)c2)o1`, the inhibition is 8.85%.

On to `O=C1NN(c2ccccc2)C(=O)/C1=C/c1ccc(Sc2cccc3ccccc23)o1`, for which the inhibition was 9.56%.

Regarding `CCSc1ccccc1C(=O)N1CCN(c2ccccc2F)CC1`, the inhibition was 4.24%.

On to `CC(C)c1ccc(C2/C(=C(\O)c3ccc4c(c3)OCCO4)C(=O)C(=O)N2CCN2CCOCC2)cc1` (configuration not stated), for which the inhibition is 10.8%.

For `Cc1ccc2nc(/C(C#N)=C/c3ccc(O)c(O)c3)[nH]c2c1`, the inhibition was 36.8%.

Consider `N#C/C(=C\c1ccncc1)c1nc2ccccc2[nH]1`, for which the inhibition was -51.6%.

With `Cn1c(CSCc2ccc(F)cc2)nnc1SCC(=O)N1CCN(c2ccccc2)CC1`, the inhibition is 29.3%.

`CC1=CN2C(=NC(=O)CC2(C)C(=O)N(CC(=O)NC2CCCC2)Cc2ccccc2)C=C1` (configuration not stated): the inhibition was 3.88%.

For the compound `Oc1ccc(Nc2nc(-c3ccc4ccccc4c3)cs2)cc1`, the inhibition was 35.8%.

With `CCCc1cc(=O)[nH]c(Nc2ccc(Cl)cc2)n1`, the inhibition is 16.6%.

For `COc1c(CC=C(C)C)c(O)cc2oc(=O)c3c4ccc(O)cc4oc3c12`, the inhibition is 21.6%.

`Cc1c(O)c2ccccc2oc1=O`: the inhibition is 8.49%.

As for `O=C1C=C(NC2CC2)C2(CCCCC2)O1`, the inhibition was 6.12%.

Consider `C=CCN1C(=O)C2C3C=CC(C2C1=O)C1C2C(=O)N(CC=C)C(=O)C2C31` (configuration not stated), for which the inhibition is 0.93%.

In the case of `Cc1oc2cc(O)ccc2c(=O)c1-c1cnn(-c2ccccc2)c1`, the inhibition was 1.6%.

As for `Cc1oc2c(C)c(O)ccc2c(=O)c1-c1cnn(-c2ccccc2)c1`, the inhibition was 12.9%.

For the compound `CC(C)N1C(=O)CCC1C(=O)NCc1ccco1` (configuration not stated), the inhibition was 10.9%.

`CCOC(=O)C1=C(CC)Nc2ccccc2N=C1NC(=O)Cn1cnc2ccccc2c1=O`: the inhibition is -2.64%.

For `S=C(NCC1CCCO1)N1CCN(c2ccccc2)CC1` (configuration not stated), the inhibition is 8.18%.

For `CC(C)(C)OC(=O)NCCCC[C@H](NC(=O)c1nc[nH]c1C(=O)NC1CCN(C(=O)OC(C)(C)C)CC1)C(=O)OC(C)(C)C`, the inhibition is 3.23%.

As to `O=[N+]([O-])c1cccc(-c2ncc3ccccn23)c1`, the inhibition is -2.83%.

Consider `Nc1c(-c2cccc([N+](=O)[O-])c2)nc2ccccn12`, for which the inhibition is 15.8%.

As for `Cc1cc(NC(=O)CSCC(=O)Nc2cc(C(F)(F)F)ccc2N2CCCC2)no1`, the inhibition is 4.79%.

Take `Nc1ncnc2c1ncn2CCOc1ccccc1`: the inhibition is 3.18%.

For `O=C(N/N=C/c1cc(Cl)c(O)c(Cl)c1)c1cc2c(ccc3ccccc32)o1`, the inhibition is 29.3%.

`O=C(N/N=C/c1ccc(O)c(Br)c1)c1cc2c(ccc3ccccc32)o1`: the inhibition is -8.03%.

For `O=C(CCc1ccccc1)NNC(=O)c1ccccc1F`, the inhibition was 10.9%.

Regarding `Cc1nc(C)c(-c2csc(Nc3ccc(F)cc3)n2)s1`, the inhibition is 6.12%.

Regarding `Cc1ccc(Nc2nc(-c3sc(C)nc3C)cs2)cc1`, the inhibition is 3.8%.

`COc1ccc(/C(C)=N\NC(=O)c2ccc3c(c2)OCO3)cc1OC`: the inhibition is 1.47%.

Consider `Cc1c(NS(=O)(=O)c2cc(C(=O)NCCN(C)C)ccc2Cl)c(=O)n(-c2ccccc2)n1C`, for which the inhibition is 10.6%.

With `C=CCN1C(=O)CSC1=Nc1ccc(O)cc1`, the inhibition was 27.9%.

As for `COc1ccc(N=C2SCC(=O)N2c2ccc(OC)cc2)cc1`, the inhibition was 13.7%.

As for `Cc1cccc(C(=O)NCC(=O)NCC2COc3ccccc3O2)c1` (configuration not stated), the inhibition is 23.4%.

Take `CCOc1c(/C=C(\C#N)C(N)=O)c2ccccc2n1CC`: the inhibition is 3.23%.

Regarding `COc1ccc(Oc2nc3ccccc3n3cccc23)cc1`, the inhibition is 5.06%.

`CCc1ccc2[nH]c(=O)c(C(c3nnnn3CCOC)N3CCN(c4ccccc4)CC3)cc2c1` (configuration not stated): the inhibition is 6%.

Turning to `CCc1ccc2[nH]c(=O)c(C(c3nnnn3CCOC)N3CCN(c4ccc(F)cc4)CC3)cc2c1` (configuration not stated), the inhibition is 16.5%.

In the case of `CSCc1cc(N2CCOCC2)nc(-c2ccccc2)n1`, the inhibition was 9.12%.

For `O=C(Cc1ccc([N+](=O)[O-])cc1)c1c(O)cc(O)cc1O`, the inhibition was 28%.

For `O=C(CN1C(=O)c2ccccc2S1(=O)=O)Nc1ccccc1`, the inhibition is 18.1%.

With `COC(=O)CSC1=NS(=O)(=O)c2ccccc21`, the inhibition is 5.69%.

As to `NS(=O)(=O)c1ccc(NC(=O)c2cccc(N3C(=O)c4ccccc4C3=O)c2)cc1`, the inhibition was 7.91%.

Regarding `COC(=O)CCC(=O)Nc1ccc(N=Nc2ccccc2)cc1`, the inhibition is 8.53%.

Turning to `COc1ccc(-c2nc(-c3ccccc3)[nH]c(=O)c2C#N)cc1`, the inhibition was 9.65%.

Turning to `Clc1cc(Cl)cc(C2=NC(Cc3ccccc3)CO2)c1` (configuration not stated), the inhibition was 4.6%.

For the compound `COc1ccc(C2C(C#N)=C(N)N(N(C)C)C3=C2C(=O)CCC3)cc1` (configuration not stated), the inhibition was 6.69%.

Turning to `COc1ccc(C[C@H]2COC(=O)[C@@H]2Cc2ccc(OC3OC(CO)C(O)C(O)C3O)c(OC)c2)cc1OC` (some centres not stated), the inhibition was 11.3%.

For the compound `COc1cc(/C=C/CO)ccc1O[C@@H]1O[C@H](CO)[C@@H](O)[C@H](O)[C@H]1O`, the inhibition was 1.74%.

Consider `CCCCOc1ccc(C(=O)NCC(=O)N2CCN(Cc3ccc4c(c3)OCO4)CC2)cc1`, for which the inhibition is 14%.

Regarding `COc1ccc(NC(=O)COc2ccc(C)cc2)c([N+](=O)[O-])c1`, the inhibition was 5.55%.

As to `O=C(NCCOCCNC(=O)OCc1ccccc1)OCc1ccccc1`, the inhibition is 24.2%.

As for `CCOC(=O)c1c(NC(C)=O)sc2c(O)c(Br)ccc12`, the inhibition was 12.8%.

On to `CCOC(=O)c1c(NC(C)=O)sc2c(OC)c(Br)ccc12`, for which the inhibition is 1.77%.

For the compound `Cc1cc(C)c(C)c(OCCOCCNCc2ccccc2)c1`, the inhibition was -32.9%.

As to `COc1ccc(NC(=O)CN(C)Cc2c(F)cccc2Cl)cc1S(=O)(=O)N1CCCCC1`, the inhibition was 4.49%.

For the compound `CN1C(=O)SC(Nc2ccc(F)cc2)C1=O` (configuration not stated), the inhibition is 20.7%.

Take `CN1C(=O)SC(Nc2ccccc2)C1=O` (configuration not stated): the inhibition is 5.64%.

As to `CCN(CC)S(=O)(=O)c1cccc(-c2cn3cc(C)ccc3n2)c1`, the inhibition is 8.06%.

Consider `O=C(NCCC1CCCCN1S(=O)(=O)c1ccccc1)C(=O)NCc1ccncc1` (configuration not stated), for which the inhibition was 4.13%.

Turning to `COc1ccc(-c2cc(C(F)(F)F)nc(N3CCN(C)CC3)n2)cc1`, the inhibition was 1.63%.

Consider `C/C(=N\NC(=O)CSc1nc2ccccc2o1)c1cccc(O)c1`, for which the inhibition is 14.6%.

As to `C/C(=N/NC(=O)CSc1nc2ccccc2n1C)c1ccco1`, the inhibition was -1.06%.

Take `C/C(=N/NC(=O)CSc1nc2ccccc2n1C)c1ccncc1`: the inhibition was 1.08%.

For the compound `CC(=O)Nc1ccc(NC(=O)CSc2nc3ccccc3o2)cc1`, the inhibition was 5.88%.

Regarding `O=C(NC1CCCCC1)C1CCCN1S(=O)(=O)c1ccc(Cl)cc1` (configuration not stated), the inhibition was -4.64%.

`O=C(C1CC1)N1CCN(C(c2ccccc2)c2ccccc2)CC1`: the inhibition is 20.8%.

Regarding `COc1ccc(NC(=S)N2CCC(NC(=O)c3cccc(C)c3)CC2)cc1`, the inhibition is 19.3%.

As to `FC(F)(F)Oc1ccc(Nc2nc3ccccc3o2)cc1`, the inhibition is 17%.

On to `CS(=O)(=O)c1ccccc1C(=O)Nc1cccc(-c2nc3ccccc3o2)c1`, for which the inhibition is 6.81%.

For `CCNC(=S)N/N=C/c1ccc(-c2ccccc2)o1`, the inhibition was 9.76%.

In the case of `CC(C)Cn1c(=O)c2ccccc2c2ccccc2c1=O`, the inhibition was 13.4%.

As for `O=C(NNC(=O)c1ccccc1-n1cccc1)c1ccc(Cl)cc1`, the inhibition is 6.79%.

As to `CCOc1cc(NS(=O)(=O)c2ccc(NC(C)=O)cc2)c(OCC)cc1NC(=O)C(C)C`, the inhibition is 9.09%.

Take `CCOc1cc(NC(=S)NC)c(OCC)cc1NC(=O)c1cccs1`: the inhibition was 9.37%.

For the compound `CCCCNC(=O)CNC(=O)c1nn(-c2ccc(OC)cc2OC)c(=O)c2ccccc12`, the inhibition was 4.78%.

Consider `CN(C)c1ccc(/C=N/O)cc1`, for which the inhibition is 37.8%.

As to `CCN(Cc1ccccc1)c1ccc(/C=N/N2CCOCC2)cc1`, the inhibition was 32.1%.

Consider `CN(c1ccccc1)c1ccc(/C=N/N2CCOCC2)cc1`, for which the inhibition was 32.7%.

On to `CCN(CC)c1ccc(/C=N\NC(N)=O)cc1`, for which the inhibition is 24.1%.

As to `COc1cc(OC)cc(C(=O)Nc2ccc(NC(=O)c3ccco3)c(C)c2)c1`, the inhibition is 20%.

For the compound `CCOC(=O)c1cccc(NC(=O)CN2CCN(c3ccc(OC)cc3)CC2)c1`, the inhibition is 38.2%.

Consider `C=CCC1(CC=C)CCCN1C(=O)CC1C(=O)NCCN1Cc1ccc(OC)c(OC)c1` (configuration not stated), for which the inhibition is 10.2%.

For the compound `O=C(NC1CCC(O)CC1)c1cccc2cccnc12` (configuration not stated), the inhibition is 3.23%.

`O=C(NNC(=S)NC(=O)c1ccccc1[N+](=O)[O-])c1ccccc1O`: the inhibition is 31.4%.

With `O=C(OCC1OC(n2ccc(=O)[nH]c2=O)C(O)C1OC(=O)c1ccccc1)c1ccccc1` (configuration not stated), the inhibition was 11.7%.

In the case of `COC1OC(COC(=O)c2ccccc2)C(OC(=O)c2ccccc2)C1OC(=O)c1ccccc1` (configuration not stated), the inhibition was 3.67%.

On to `Cc1cn(C2OC(COC(=O)c3ccccc3)C(OC(=O)c3ccccc3)C2OC(=O)c2ccccc2)c(=O)[nH]c1=O` (configuration not stated), for which the inhibition was 4.67%.

As to `O=C(OCC1OC(n2ncc(=O)[nH]c2=O)C(OC(=O)c2ccccc2)C1OC(=O)c1ccccc1)c1ccccc1` (configuration not stated), the inhibition is 6.13%.

The values above are taken from PubChem BioAssay AID1903 (Southern Research Specialized Biocontainment Screening …, 2009).
